The supplement of paper PMC11732987, “Enantioselective OTUD7B fragment discovery through chemoproteomics screening and high-throughput optimisation” (Communications Chemistry, 2025)

The molecules below were run against USP14 (UniProt P54578) (assay: log2 ratio of Biotin-Ahx-Ub-VS probe labelling (fragment/DMSO); higher = less target engagement (more negative = stronger competition), active = hit call of the paper (q ≤ 0.05, log2 ratio ≤ -1)). Settings: compound concentration: 200 uM; treatment time: 3 h.
Chain of USP14 (P54578 whole entry, the tested form may be a part): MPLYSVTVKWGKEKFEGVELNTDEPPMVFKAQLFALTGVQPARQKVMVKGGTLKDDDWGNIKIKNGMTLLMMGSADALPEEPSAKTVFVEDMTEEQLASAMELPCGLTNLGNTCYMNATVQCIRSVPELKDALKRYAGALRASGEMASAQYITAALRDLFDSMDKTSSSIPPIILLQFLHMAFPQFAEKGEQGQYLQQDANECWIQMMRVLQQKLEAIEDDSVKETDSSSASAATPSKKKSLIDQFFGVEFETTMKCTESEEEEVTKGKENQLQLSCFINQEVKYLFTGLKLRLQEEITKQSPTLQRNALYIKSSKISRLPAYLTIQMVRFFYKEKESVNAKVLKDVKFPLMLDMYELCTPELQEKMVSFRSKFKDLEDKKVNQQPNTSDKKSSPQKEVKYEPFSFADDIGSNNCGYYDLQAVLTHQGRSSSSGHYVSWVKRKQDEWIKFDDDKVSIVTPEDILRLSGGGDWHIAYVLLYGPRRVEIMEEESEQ
Experimental: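 Competitive ABPP in HEK293T cell lysate. Lysates were treated with each chloroacetamide fragment at 200 µM for 3 h, then with Biotin-Ahx-Ub-VS (0.5 µM, 1 h), NeutrAvidin-enriched and analysed by diaPASEF LC-MS/MS. Protein LFQ was median-normalised; average log2 ratio is fragment/DMSO from an unpaired t-test (n=3 treated, n=44 DMSO). Hits: q ≤ 0.05, log2 ratio ≤ -1, unique peptides ≥ 2.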

log2 ratio of Biotin-Ahx-Ub-VS probe labelling, inactive:
Cl.O=C(CCl)NCc1ccnc(Oc2ccccc2F)c1 -0.153, O=C(CCl)N(C1CCCC1)C1CCS(=O)(=O)C1 (stereo not given) -0.171, O=C(CCl)Nc1nnc(CC(F)(F)F)o1 -0.206, O=C(CCl)NCc1noc(C2CC2)n1 -0.284, Cc1nc(CN2CCN(C(=O)CCl)CC2)cs1 -0.431, CN1c2ccccc2C(NC(=O)CCl)CS1(=O)=O (stereo not given) -0.335, O=C(CCl)Nc1cc2c(cc1Cl)OCCO2 0.233, O=C(CCl)NC1CCC(C(F)(F)F)CC1 (stereo not given) -0.454, CC(NC(=O)CCl)c1cnn(C2CC2)c1 (stereo not given) -0.778, O=C(CCl)NCc1cccc(N2CCCC2=O)c1 -0.0996, Cc1cccc(NC(=O)[C@@H]2CCCN2C(=O)CCl)n1 -0.519, Cc1cccc(C)c1NC(=O)CCl -0.289, O=C(CCl)NC1CCN(C(=O)C2CCCCC2)CC1 -0.0275, CNC(=O)Cn1cc(NC(=O)CCl)cn1 -0.154, CCc1c[nH]c(CNC(=O)CCl)n1.Cl -0.5, Cc1ccn2cc(CNC(=O)CCl)nc2c1.Cl 0.000672, N#Cc1ccc(CNC(=O)CCl)cc1 -0.177, O=C(CCl)N1CCOC(CCc2ccccc2)C1 (stereo not given) -0.562, O=C(CCl)NCc1cccc(F)c1 -0.167, O=C(CCl)N1CCN(c2nc3ccccc3o2)CC1 -0.836, NS(=O)(=O)c1ccc(Cl)c(NC(=O)CCl)c1 -0.356, O=C(CCl)Nc1ccc2c(c1)OC(F)(F)O2 -0.0555, Cc1cccc(NC(=O)CCl)c1C -0.488, Cc1ncc2c(n1)CCN(C(=O)CCl)C2 -0.161, CN(C)S(=O)(=O)c1ccccc1CNC(=O)CCl 0.0554, CC1CN(c2ccc(NC(=O)CCl)cc2)CC(C)O1 (stereo not given) -0.0454, Cc1ccc(C)c(NC(=O)CCl)c1 -0.687, O=C(CCl)N1CCOC2(CCC2)CC1 -0.247, O=C(CCl)N1CCCC1c1ccsc1 (stereo not given) -0.248, O=C(CCl)Nc1cc(Cl)ccc1C(=O)O 0.0912, O=C(CCl)NC1(c2ccc3c(c2)OCCO3)CCCC1 -0.293, CC(=O)C1CCCCN1C(=O)CCl (stereo not given) -0.101, C[C@@H](NC(=O)CCl)c1cccc(C#N)c1 -0.243, CC(c1ccccc1)N(C)C(=O)CCl (stereo not given) -0.237, N#Cc1ccccc1N1CCN(C(=O)CCl)CC1 -0.673, CC1(NC(=O)CCl)CCS(=O)(=O)C1 (stereo not given) -0.815, CC(NC(=O)CCl)c1ccc2[nH]ncc2c1 (stereo not given) -0.802, C#Cc1cccc(NC(=O)CCl)c1 -0.191, Cl.Cn1ncc2c1CCCC2NC(=O)CCl (stereo not given) -0.227, O=C(CCl)Nc1cc2c(cc1Cl)OCCCO2 0.135
